For twelve molecules, composite z-score and z-score results are on record in PubChem BioAssay.

Test [1] has as its system Human papillomavirus type 1a protein E7 (residues 44-93). Nature of the test: small molecules binding HPV E7 44-93 – biochemical, small-molecule microarray, residues 44-93, 635 nm fluorescence, primary screen (AID 1108).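 Further: E7 fragment applied at 1 µg/mL in TBST for 1 h at 4 C; score combines spot fluorescence with its signal to noise ratio.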 Particulars: fluorescence 635 nm, higher = more signal.
Test [2] is described as follows: hepatitis C replication reporter changes, two-sided – Huh7 cells, luciferase reporter, HCV replication inhibitor project, primary screen (AID 1109).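 Further: huh7 hepatoma cells harbouring a luciferase neomycin HCV replicon reporter; luciferase luminescence as measure of HCV replicon replication; test concentration not given here.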 The conditions noted are these: Huh7 HCV replicon luciferase reporter, 48 h; higher = more signal.
Test [3] has as its target Left-right determination factor 2 (Homo sapiens) (UniProt O00292). Nature of the test: small molecules binding LEFTY2 protein – biochemical, small-molecule microarray, 635 nm fluorescence scan, primary screen (AID 1110). Particulars: higher = more signal.
Test [4] deals with Calmodulin-1 (Homo sapiens) (UniProt P0DP23). Nature of the test: small molecules binding calmodulin-1 with EGTA – biochemical, small-molecule microarray, Cy5-labelled CALM1, profiling panel (AID 1111).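 Further: labelled calmodulin applied in Tris saline Tween buffer holding calcium plus EGTA and DTT.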 Particulars: Cy5-CALM1 binding fluorescence, higher = more signal.
Test [5] shares this target. Nature of the test: small molecules binding Ca-loaded calmodulin-1 – biochemical, small-molecule microarray, Cy5-labelled CALM1, plus calcium, artefact control for SMM control-protein annotation, profiling panel (AID 1112).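 Further: score merges spot fluorescence with signal to noise from triplicate slides.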 Particulars: Cy5-CALM1 binding fluorescence, higher = more signal.
The nature of test [6]: probe aWnt5a binding to arrayed compounds – biochemical, biotinylated probe, 635/667 nm fluorescence, primary screen (AID 1113).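 Further: score merges 667 nm fluorescence intensity with signal-to-noise per printed feature.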 Particulars: small-molecule microarray, higher = more signal.
The nature of test [7]: probe aShh binding to arrayed compounds – biochemical, biotinylated probe, 635/667 nm fluorescence, primary screen (AID 1114).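 Further: probe is biotin-labelled aShh protein from a stem cell growth factor screen; measures binding of labelled protein to compounds printed on the slide; score merges feature fluorescence at 667 nm with signal-to-noise.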 The conditions noted are these: small-molecule microarray, higher = more signal.
Test [8] can be described thus: probe aNog binding to arrayed compounds – biochemical, biotinylated probe, 635/667 nm fluorescence, primary screen (AID 1115).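 Further: probe is biotinylated aNog protein used at 0.15 µg/mL for 1 h at 4 C; z-score combines 667 nm fluorescence of each spot with its signal to noise.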 The conditions noted are these: small-molecule microarray, higher = more signal.
Test [9] concerns the target Torsin-1A-interacting protein 1 (Homo sapiens) (UniProt Q5JTV8). Put plainly: compound microarray binding of lysate hLAP1 – cell lysate, small-molecule microarray, COS7 lysate, 635/667 nm fluorescence, primary screen (AID 1116). The conditions noted are these: 635 nm fluorescence, higher = more signal.
In test [10] the target is Alpha-bungarotoxin (Bungarus multicinctus) (UniProt P60615). Put plainly: compounds binding labelled alpha-BTX control protein – biochemical, small-molecule microarray, Alexa647 label, 635/667 nm fluorescence, artefact control for SMM control protein annotation, profiling panel (AID 1117). Particulars: alpha-BTX-A647 binding fluorescence, higher = more signal.
Chain of Alpha-bungarotoxin (Bungarus multicinctus) (P60615 whole entry, looked up): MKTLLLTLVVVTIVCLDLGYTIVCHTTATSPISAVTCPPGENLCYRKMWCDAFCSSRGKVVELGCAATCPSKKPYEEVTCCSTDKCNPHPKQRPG

The structures appear in SMILES notation.

Chain of Left-right determination factor 2 (Homo sapiens) (O00292 whole entry, looked up): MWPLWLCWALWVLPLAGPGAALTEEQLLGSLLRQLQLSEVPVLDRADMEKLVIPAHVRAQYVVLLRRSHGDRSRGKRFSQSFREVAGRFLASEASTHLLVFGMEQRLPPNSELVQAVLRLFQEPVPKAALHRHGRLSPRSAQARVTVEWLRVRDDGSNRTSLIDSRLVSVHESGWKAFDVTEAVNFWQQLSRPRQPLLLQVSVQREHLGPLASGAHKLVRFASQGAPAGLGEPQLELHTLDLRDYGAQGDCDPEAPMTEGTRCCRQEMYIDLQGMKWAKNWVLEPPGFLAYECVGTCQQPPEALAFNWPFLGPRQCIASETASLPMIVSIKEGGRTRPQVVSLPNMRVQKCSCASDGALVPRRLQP
Chain of Torsin-1A-interacting protein 1 (Homo sapiens) (Q5JTV8 whole entry, looked up): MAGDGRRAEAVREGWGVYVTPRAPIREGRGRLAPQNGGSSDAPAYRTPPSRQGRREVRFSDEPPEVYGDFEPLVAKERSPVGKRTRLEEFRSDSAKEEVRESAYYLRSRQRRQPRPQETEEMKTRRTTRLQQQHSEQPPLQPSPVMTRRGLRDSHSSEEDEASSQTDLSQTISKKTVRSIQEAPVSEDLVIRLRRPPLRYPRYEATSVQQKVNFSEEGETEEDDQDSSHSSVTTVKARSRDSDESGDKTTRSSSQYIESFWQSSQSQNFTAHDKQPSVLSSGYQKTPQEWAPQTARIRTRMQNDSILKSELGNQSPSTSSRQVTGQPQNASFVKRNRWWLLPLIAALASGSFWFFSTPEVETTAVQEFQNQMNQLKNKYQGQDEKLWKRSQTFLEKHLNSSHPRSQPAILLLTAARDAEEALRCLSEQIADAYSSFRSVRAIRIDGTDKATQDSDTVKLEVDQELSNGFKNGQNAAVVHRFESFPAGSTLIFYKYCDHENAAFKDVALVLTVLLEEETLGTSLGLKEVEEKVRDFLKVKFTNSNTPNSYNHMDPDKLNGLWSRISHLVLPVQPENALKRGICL

For the molecule `CCN1C(=O)[C@H]2[C@H]3[C@H](O)[C@H](O)CC(=NOCC(C)C)[C@@H]3CC[C@H]2C1=O`, the composite z-score in test [1] is 1.33; in test [3], 0.32; in test [4] it was -0.39; in [5], -0.682; in [6] it was -0.096; in test [7], -0.0709. In addition, the values for the composite z-score in test [8], in test [9] and in test [10] were -0.255, 0.317 and 0.13, respectively. Also, in test [2], the z-score was -0.0305.

With `CO[C@H]1COC(=O)[C@@H](C)COC(=O)[C@H](C)NC(=O)CC=C[C@H]1C`, the composite z-score was -0.328 in [1]; 1.28 in test [3]; -0.451 in test [4]; -1.98 in test [5]; -0.178 in test [6]; -0.243 in test [7]. For the same molecule, the composite z-score in [8] was -0.379; in test [9] it was -0.15; in [10], -0.354. In test [2], this molecule registered a z-score of -0.399.

As for `COC(=O)CC=C[C@@H](C)[C@@H](C=NOC[C@H]1O[C@H](c2ccccc2)C=C[C@@H]1Oc1ccc(OC)cc1)NS(=O)(=O)c1ccc(C)cc1`, the composite z-score in test [1] was -1.1; in [3], -0.233; in [4], -1.07; in [5] it was -0.467; in [6], -0.147; in test [7], -0.112. Also, the composite z-score in test [8] is -0.181; in test [9], -0.306; in test [10], -0.183. Besides, the z-score in test [2] was -0.787.

For `CCCCC#C[C@@H]1C=C[C@H](OC(C)=O)[C@@H](COC(C)=O)O1`, the composite z-score in test [1] is 0.713; in test [3], 0.579; in [4], 0.349; in [5], -0.0635; in test [6], -0.118; in test [7], -0.221. In addition, the composite z-score in test [8] is -0.285; in test [9] it was 0.339; in test [10] it was 0.217. In [2], this molecule returned a z-score of -2.47.

Take `CC(CCN1CCCc2nc(C)c(C)cc21)=NOC(C)CN1CCCCc2nc(C)c(C)cc21` (stereo not given): the composite z-score was 1.35 in test [1]; 0.984 in test [3]; 0.341 in [4]; -0.568 in test [5]; 0.159 in test [6]; 0.689 in test [7]. Moreover, the composite z-score came out at 0.57 in test [8], 0.436 in [9] and 0.714 in [10]. Besides, the z-score in test [2] was -1.66.

On to `COC(=O)CC=C[C@@H](C)[C@@H](C=NO[C@@H](C)c1cn([C@H](CO)Cc2ccccc2)nn1)OC`, for which the composite z-score in test [1] was 0.939; in test [3], 0.499; in test [4] it was -1.04; in test [5], -1.48; in test [6] it was -0.0944; in [7], -0.138. Besides, the composite z-score in [8] was 0.15; in test [9], -0.0644; in test [10], -0.027. The z-score in test [2] turned out to be 0.0629.

Regarding `C=CC[C@@H]1C=C[C@H](ON=C(C)CCC(=O)OC[C@H]2O[C@H](C#Cc3ccccc3)C=C[C@@H]2Oc2ccc(C)cc2)[C@@H](CO)O1`, the composite z-score in [1] is 1.42; in test [3], 0.605; in test [4], 0.759; in [5], 0.188; in test [6], -0.0236; in test [7], 0.0639. Further, the composite z-score in [8] was -0.0463; in test [9], 0.728; in test [10], 0.742. Moreover, the z-score in test [2] was 0.568.

Regarding `CO[C@H]1COC(=O)CC=C[C@H](C)[C@@H](OC)COC(=O)[C@@H](C)COC(=O)CC=C[C@@H]1C`, the composite z-score is -0.544 in test [1]; 1.16 in [3]; -2.12 in test [4]; -2.84 in [5]; -0.1 in test [6]; -0.0769 in test [7]. For the same molecule, the composite z-score in [8] was -0.339; in [9], 0.34; in test [10], -1.47. Further, the z-score in [2] was -1.09.

For the molecule `COc1ccc(O[C@H]2C=C[C@@H](c3ccccc3)O[C@@H]2CON=C(C)CCN2CCc3nc(-c4ccccc4)c(-c4ccccc4)cc3C2)cc1`, the composite z-score in [1] is -0.797; in test [3], -0.417; in [4] it was 0.387; in test [5] it was -0.0427; in test [6] it was -0.169; in [7], -0.123. For the same molecule, the composite z-score in test [8] was -0.198; in [9], 0.173; in [10], 0.67. Besides, the z-score in test [2] is -3.38.

For `CCOC(=O)[C@H](Cc1ccccc1)NC(=O)CCC1CC(OC(=O)NCCc2ccc(F)cc2)CC2(CCCC(COC(=O)NCCCN3CCCC3=O)O2)O1` (stereo not given in full), the composite z-score in test [1] was 1.35; in test [3], 0.612; in test [4], 0.566; in [5], -0.043; in test [6], -0.0222; in [7] it was 0.149. For the same molecule, the composite z-score in [8] turned out to be 0.0083; in test [9], 0.0166; in test [10], 0.261. This molecule yielded a z-score in test [2] of -0.427.

For the molecule `CC(C)=CCCC(C)=CCON=C1C[C@@H](O)[C@@H](O)[C@@H]2[C@@H]3C(=O)N(Cc4ccccc4)C(=O)[C@@H]3CC[C@@H]12`, the composite z-score is 0.209 in test [1]; 1.08 in test [3]; -0.488 in test [4]; -1.32 in test [5]; -0.154 in test [6]; -0.214 in test [7]. Further, the figures for the composite z-score in test [8], in test [9] and in test [10] were -0.0709, 0.712 and 0.398, respectively. The molecule also showed a z-score in test [2] of 0.45.

Regarding `O=C1CCCC=C1C(O)CCOC(c1ccccc1)(c1ccccc1)c1ccccc1` (stereo not given), the composite z-score in [1] was -1; in test [3], 0.13; in test [4] it was -0.428; in [5], -0.131; in test [6] it was -0.0161; in [7], -0.366. Moreover, the composite z-score in [8] is 0.0195; in test [9], -0.462; in test [10] it was -0.28. Besides, in [2], the z-score was -3.22.
